Laboratory results published in PMC6792352, “Limited Chemical Structural Diversity Found to Modulate Thyroid Hormone Receptor in the Tox21 Chemical Library” (Environmental Health Perspectives, 2019).
Counter-ions that a name gives are not always drawn.

Tested on: thyroid hormone receptor (endogenous TRα and TRβ)
Parameters: species or system GH3-TRE-Luc (rat pituitary); GH3-TRE-Luc luciferase reporter, antagonist mode against 1 nM T3, loss of signal, qHTS
Conditions: read-out: Average AC50 (uM) GH3-TRE-Antag, antagonist mode, 1 nM T3, no GH3 cytotoxicity hit

Compound | AC50 [µM]
Clc1cccc(C(c2ccc3[nH]cnc3c2)n2ccnc2)c1 (stereo not shown) [Liarozole hydrochloride] | 38.6
CCOC(=O)n1ccn(C)c1=S [Carbimazole] | > 20
CCCCCCCCCCCCN [1-Dodecanamine] | 74.1
CN(C)c1ccc(SC#N)cc1 [4-(Dimethylamino)phenylthiocyanate] | 59.1
